Source: PubChem (several laboratories)
pPAFAH FP inh – pPAFAH enzyme inhibitors, primary screen, biochemical, fluorescence polarization, human; Platelet-activating factor acetylhydrolase (Homo sapiens), Q13093; recombinant pPAFAH, FP-rhodamine probe fluorescence polarization; inhibition, % at 3.39 µM; actives 1.5% (n = 330,000);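 active = inhibition above the mean inhibition across the screen plus 3 SD, cut at about 25% in these data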;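 also: inhibitors block binding of the rhodamine activity-based probe so polarization drops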
PAFAH1B3 inh – PAFAH1B3 enzyme inhibitors, primary screen, biochemical, fluorescence polarization, human | actives 0.28% (n = 340,000) | Platelet-activating factor acetylhydrolase IB subunit alpha1 (Homo sapiens), Q15102 | inhibition, % at 3.39 µM | AID 492972, 2010 | recombinant PAFAH1B3, FP-rhodamine probe;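 active = inhibition above the screen-wide average of all tested compounds plus 3 SD, cut at about 25% in these data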
PfM18AAP inh – PfM18AAP inhibitors, malaria aminopeptidase, primary screen, biochemical, QFRET, recombinant enzyme; M18 aspartyl aminopeptidase (Plasmodium falciparum 3D7); H-Glu-NHMec fluorogenic cleavage; inhibition, % at 7.35 µM; actives 1.2% (n = 290,000);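 active = inhibition above the campaign mean inhibition over all tested compounds plus 3 SD, cut at about 28% in these data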
PAFAH2 FP inh – PAFAH2 enzyme inhibitors, primary screen, biochemical, fluorescence polarization, human; Platelet-activating factor acetylhydrolase 2, cytoplasmic (Homo sapiens), Q99487; recombinant PAFAH2, FP-rhodamine activity probe; inhibition, % at 3.39 µM; actives 0.99% (n = 340,000);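 active = inhibition above the mean over all tested compounds plus 3 SD, cut at about 30% in these data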;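 also: inhibitors block probe labeling of enzyme so polarization drops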
PAFAH1B2 FP inh – PAFAH1B2 enzyme inhibitors, primary screen, biochemical, fluorescence polarization, human; Platelet-activating factor acetylhydrolase IB subunit alpha2 (Homo sapiens), P68402; inhibition, % at 3.39 µM; AID 492953, 2010; actives 1.2% (n = 340,000); recombinant PAFAH1B2, FP-rhodamine activity probe;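 active = inhibition above the mean of all tested compounds plus 3 SD, cut at about 24% in these data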
DSG3 Ab inh – inhibitors of pemphigus antibody binding to DSG3, primary screen, biochemical, bead-based, flow cytometry, scFv-GFP; Desmoglein-3 (Homo sapiens), P32926; DSG3-coupled beads, scFv-anti-DSG3-GFP binding; active compounds read low; binding (percent of control), % at 10 µM; actives 0.48% (n = 310,000); AID 588358, 2011;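 active = binding more than 3 SD below its plate's average and above zero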;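 also: hits lower antibody fragment binding to DSG3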
Numbers stand for hits; – = inactive; · = no result given. Shown are actives, neighbours in structure and some others; about 3.8% of the full set was active somewhere.

SMILES	pPAFAH FP inh	PAFAH1B3 inh	PfM18AAP inh	PAFAH2 FP inh	PAFAH1B2 FP inh	DSG3 Ab inh
COC(=O)c1c(NC(=O)CN2CCC3(O)CCCCC3C2c2ccc(OC)cc2OC)sc(C)c1C (stereo unspecified)	–	–	44.1	–	–	–
CCCCCCCCCS(=O)(=O)N/N=C/c1cccc([N+](=O)[O-])c1	–	–	–	–	28.0	–
CN1C(=O)NC(c2ccccc2[N+](=O)[O-])C2=C1CC(C)(C)CC2=O (stereo unspecified)	–	–	–	–	–	–
O=C(NCCS(=O)(=O)N1CCN(c2ccccc2F)CC1)c1cccc(Br)c1	–	–	–	–	–	·
Cc1nc2cc3ccccc3cc2c(=O)[nH]1	27	–	–	–	–	–
Cc1ccc(S(=O)(=O)N2[C@@H](c3cccc(Cl)c3)C(C(=O)O)=CC[C@H]2c2cccs2)cc1	–	–	·	–	27	–
NS(=O)(=O)c1ccc(-c2ccc(/C=N/NC(=O)c3ccc([N+](=O)[O-])cc3)o2)cc1	–	–	–	–	–	75
COc1ccc(OCC(O)CNC(=O)c2sccc2Cl)cc1 (stereo unspecified)	–	–	–	–	–	·
O=C(CCNS(=O)(=O)c1ccccc1)OCC(=O)c1ccc(Cl)cc1	26	–	·	–	–	–
CCOc1ccc(CCNC(=O)COC(=O)c2cc(=O)[nH]c3ccccc23)cc1OCC	–	–	·	–	–	–
COCCCN1C(=O)C(CC(=O)NCc2cccs2)CC(C(=O)N(C)C)=C1C (stereo unspecified)	·	·	·	·	·	–
Cc1nc2cc(Cl)ccc2n1-c1ccccc1	25	–	–	–	–	·
COc1cccc(Nc2nc(-c3sc(N)nc3C)cs2)c1	–	–	–	–	–	–
Cc1ccc2oc(-c3cccc(N)c3)nc2c1	–	–	–	–	–	–
Cc1ccc(NS(=O)(=O)c2ccc(CCC(=O)NCCCOC(C)C)cc2)cc1	25.6	–	–	–	–	–
Cc1ccc(CN2CCC(n3nccc3NC(=O)CCOc3ccccc3)CC2)o1	–	–	–	–	–	–
Cc1ccc(C(C)C)c(OCC(=O)NNCC(=O)Nc2cccc(F)c2)c1	–	–	·	–	25	·
O=C(CSc1ccc(Cl)cc1)OCc1nnc(-c2ccccc2)o1	26	–	–	–	96	–
CCc1ccc(C2CC(c3ccc(Cl)cc3)n3nc(N)nc3N2)cc1 (stereo unspecified)	–	–	–	–	36	–
C=C(c1ccccc1)c1ccccc1N	–	–	·	–	–	–
O=C(CCSc1ccc(F)cc1)NNC(=O)c1ccc([N+](=O)[O-])cc1	–	–	·	–	28.5	–
O=C(COC(=O)c1ccc(O)cc1O)NC1CCS(=O)(=O)C1 (stereo unspecified)	–	–	–	–	–	–
N#Cc1c(SCC(=O)Nc2ccccc2)nsc1SCC(=O)Nc1ccccc1	–	–	–	–	–	67
CCN(CC)C(=O)C1=C(C)N(Cc2ccc(C(C)(C)C)cc2)C(=O)C(CC(=O)NC(c2ccccc2)c2ccccc2)C1 (stereo unspecified)	·	·	·	·	·	–
CC1=C(C(=O)N2CCOCC2)CC(CC(=O)NC2CCCC2)C(=O)N1Cc1ccccc1 (stereo unspecified)	·	·	·	·	·	–
SMILES	pPAFAH FP inh	PAFAH1B3 inh	PfM18AAP inh	PAFAH2 FP inh	PAFAH1B2 FP inh	DSG3 Ab inh
Cc1cc(C)c(S(=O)(=O)NCC2CCC(C(=O)NCc3ccccn3)CC2)c(C)c1 (stereo unspecified)	–	–	–	–	–	·
FC(F)(F)c1ccc2c(c1)NCC1CCCN21 (stereo unspecified)	27	–	–	86	–	–
N#CCC(=O)N/N=C/c1cccc(Oc2ccccc2)c1	–	–	30	–	–	–
COc1ccc(NC(=O)N2CCCC(c3nc(-c4ccc(C(C)C)cc4)no3)C2)cc1 (stereo unspecified)	–	–	–	–	30	–
Cc1ccc(SCc2cc(=O)n3ccsc3n2)c(C)c1	–	·	–	·	·	·
CCCCNc1c(-c2ccc(OC)c(SC3CCCCC3)c2)nc2cc(C)ccn12	–	–	·	–	–	–
COc1ccc(OC)c2sc(NC(=O)c3ccc(S(=O)(=O)N4CCOCC4)cc3)nc12	–	–	–	–	–	-17
